Non-standard residues stand in square brackets, D forms with d. Residues, ends and D or L forms follow the SMILES beside them. *: point of attachment. Nva = CCC[C@H](N)C(=O)O; Cbz = O=C(OCc1ccccc1)*
Assay: qHTS profiling of the MIPE4 collection as inhibitors of Plasmodium falciparum (DD2) proliferation (Rep 2) (AID 743346)
Conditions: P. falciparum Dd2 in erythrocytes, SYBR Green DNA, 72 h; at 28.5 µM unless noted
Outline: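 Parasite DNA was quantified by SYBR Green I fluorescence (ex 485, em 535 nm) after overnight lysis in saponin/Triton buffer at room temperature. Cultures at 0.3% parasitemia and 2.5% hematocrit were first exposed to compound for 72 h at 37 C; signals were normalised to artemisinin (0.29 uM) and vehicle wells.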
O=S(=O)(O)CCSSCCS(=O)(=O)O showed a parasite growth, % of control (lower = inhibition) of 69.9%. Work on Cc1cc(C(=O)NOCCO)c(Nc2ccc(I)cc2F)n(C)c1=O yielded a parasite growth, % of control (lower = inhibition) of 84.7%. With Nc1nc(N)c2nc(-c3cccc(O)c3)c(-c3cccc(O)c3)nc2n1 the parasite growth, % of control (lower = inhibition) was 26.2%. Compound CN[C@H]1[C@@H](O)[C@@H]2O[C@@H]3O[C@H](C)CC(=O)[C@]3(O)O[C@@H]2[C@@H](NC)[C@H]1O has a parasite growth, % of control (lower = inhibition) of 19.2%. With Cc1ncc(-c2ccnc(Nc3ccc(S(C)(=O)=O)cc3)n2)n1C(C)C the parasite growth, % of control (lower = inhibition) was 10.8%. For C[C@H](NC(=O)Cc1cc(F)cc(F)c1)C(=O)N[C@H](C(=O)OC(C)(C)C)c1ccccc1, the parasite growth, % of control (lower = inhibition) was 79.9%. CCc1cnn2c(NCc3ccc[n+]([O-])c3)cc(N3CCCC[C@@H]3CCO)nc12 showed a parasite growth, % of control (lower = inhibition) of 12.6%. Work on O=C(NNC(=O)c1ccc(CNS(=O)(=O)c2ccc(F)c(Cl)c2)cc1)c1ccccc1 yielded a parasite growth, % of control (lower = inhibition) of 100%. CC(C)c1cc(C(C)C)c(CC(=O)NS(=O)(=O)Oc2c(C(C)C)cccc2C(C)C)c(C(C)C)c1 showed a parasite growth, % of control (lower = inhibition) of 80.1%. With CCc1nc(-c2cccc(C)c2)c(-c2ccnc(NC(=O)c3ccccc3)c2)s1 the parasite growth, % of control (lower = inhibition) was 49.3%. Compound C=CC(=O)Nc1cccc(Nc2nc(NC3CCC(N(C)C)CC3)nc3c2ncn3C(C)C)c1 (stereo not drawn) has a parasite growth, % of control (lower = inhibition) of 35.4%. C#C[C@]1(O)CC[C@@H]2[C@@H]3CCC4=CC(=O)CC[C@@H]4[C@H]3CC[C@@]21CC gave a parasite growth, % of control (lower = inhibition) of 51.5%. For Cc1cnc(Nc2ccc(N3CCN(C)CC3)cc2)nc1Nc1cccc(S(=O)(=O)NC(C)(C)C)c1, the parasite growth, % of control (lower = inhibition) was 12.4%. Compound Cc1cncc2cccc(S(=O)(=O)N3CCCN(C(=O)CN)C[C@@H]3C)c12 has a parasite growth, % of control (lower = inhibition) of 51%. c1ccc(CNc2nc(NCc3ccccc3)c3ccccc3n2)cc1 showed a parasite growth, % of control (lower = inhibition) of 10.1%. Compound Cn1cc(-c2cnn3c(N)c(Br)c([C@H]4CCCNC4)nc23)cn1 has a parasite growth, % of control (lower = inhibition) of 8.07%. COc1ccc(C(C)=O)c(O)c1 showed a parasite growth, % of control (lower = inhibition) of 131%. For C#Cc1cccc(Nc2ncnc3cc(OCCOC)c(OCCO)cc23)c1, the parasite growth, % of control (lower = inhibition) was 18.2%. Work on O=C(c1ccc(F)cc1)N1CCC[C@H](c2nc(-c3ccc(F)cc3)no2)C1 yielded a parasite growth, % of control (lower = inhibition) of 70.9%. Compound CC(C)NC[C@@H](C(=O)N1CCN(c2ncnc3c2[C@H](C)C[C@H]3O)CC1)c1ccc(Cl)cc1 has a parasite growth, % of control (lower = inhibition) of 5.81%. For CCOC(=O)C=C[C@H](C[C@@H]1CCNC1=O)NC(=O)[C@@H](CC(=O)[C@@H](NC(=O)c1cc(C)on1)C(C)C)Cc1ccc(F)cc1, the parasite growth, % of control (lower = inhibition) was 41.1%. For OCc1ccccc1O[C@@H]1O[C@H](CO)[C@H](O)[C@H](O)[C@H]1O, the parasite growth, % of control (lower = inhibition) was 89.7%. For CCCCCN=C(N)NN=Cc1c[nH]c2ccc(OC)cc12, the parasite growth, % of control (lower = inhibition) was 22.5%. Compound COC(=O)C=CC(=O)OC has a parasite growth, % of control (lower = inhibition) of 71.3%. Work on CON=C(C(=O)N[C@@H]1C(=O)N2C(C(=O)O)=C(CSC(=O)c3ccco3)CS[C@H]12)c1csc(N)n1 yielded a parasite growth, % of control (lower = inhibition) of 71%. For CC(C)c1cnn2c(NCc3ccccc3)cc(NCCCCCCN)nc12, the parasite growth, % of control (lower = inhibition) was 11.2%. CCOC(=O)N1CCN([N+]([O-])=NOc2ccc([N+](=O)[O-])cc2C#N)CC1 gave a parasite growth, % of control (lower = inhibition) of 17.1%. Compound OCC(O)C(O)C(O)CO (stereo not drawn) has a parasite growth, % of control (lower = inhibition) of 114%. CC1(C)O[C@@H]2C[C@H]3[C@@H]4CCC5=CC(=O)C=C[C@]5(C)[C@@H]4[C@@H](O)C[C@]3(C)[C@]2(C(=O)CO)O1 showed a parasite growth, % of control (lower = inhibition) of 7.43%. CCc1ccc(C(=O)Nc2cc(CN3CCN(C)CC3)cc(C(F)(F)F)c2)cc1C#Cc1cnc2ccnn2c1 gave a parasite growth, % of control (lower = inhibition) of 10.5%. Compound CCC[C@@H](C=O)NC(=O)[C@H](CC(C)C)NC(=O)[C@H](CC(C)C)NC(=O)OCc1ccccc1 (Cbz-Leu-Leu-[Nva]-aldehyde) has a parasite growth, % of control (lower = inhibition) of 7.93%. Work on CC(O)(C#Cc1ccc2c(c1)N(c1nc(N)ncc1Cl)CC2)c1nccs1 (stereo not drawn) yielded a parasite growth, % of control (lower = inhibition) of 22.8%. With O=C1NC(O)CCN1[C@@H]1O[C@H](CO)[C@H](O)[C@H]1O (stereo partly drawn) the parasite growth, % of control (lower = inhibition) was 109%.
